# Test results published in PubChem BioAssay (EPA / NIEHS).
# Records with an inconclusive call do not appear. Activity calls are given as the source filed them. How the source made its calls: active means hit-call score of the fitted dose curve at least 0.9, where 1 is the maximum; inconclusive means response in the unintended direction; inactive means score below 0.9.
# Test system: not listed separately
# Assay: TOX21_p53_BLA_p3_viability: Viability Assessment in the Tox21 HCT-116 p53 Agonism Beta-lactamase Assay, Phase 3 (AID 2283593);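 further: cells exposed to compound for 16 h before reading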
# Method in brief: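 HCT116 cells, 4000/well, dosed 5 h after plating by pin transfer (217-fold dilution from DMSO stock) and incubated 16 h at 37C, 5% CO2. Viability read as ATP luminescence with CellTiter-Glo after 30 min at room temperature.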
row,SMILES,outcome
1,COC(=O)[C@H]1[C@H]2C[C@@H]3c4[nH]c5cc(OC)ccc5c4CCN3C[C@H]2C[C@@H](OC(=O)/C=C/c2cc(OC)c(OC)c(OC)c2)[C@@H]1OC,inactive
2,Cn1c(=O)c2[nH]c(Br)nc2n(C)c1=O,inactive
3,Cc1cc(-c2ccccc2)nnc1NCCN1CCOCC1,inactive
4,COC(=O)C1=C(C)NC(C)=C(C(=O)O[C@@H]2CCCN(Cc3ccccc3)C2)[C@@H]1c1cccc([N+](=O)[O-])c1,inactive
5,CC1(C)C(O)C(C)(C)C1O (configuration not stated),inactive
6,COC(=O)C1CC(=O)C(C(=O)OC)CC1=O (configuration not stated),inactive
7,CO[Si](OC)(OC)OC,inactive
8,O=C(O)c1ccccc1S,inactive
9,CCN1CCN(c2cc3c(cc2F)c(=O)c(C(=O)O)cn3C2CC2)CC1,inactive
10,CC(C)(C)OC=O,inactive
11,CCN(CC)S(=O)(=O)c1ccc(C(=O)O)cc1,inactive
12,CNCCS(=O)(=O)O,inactive
13,COc1ccc(C(=O)Nc2ccccc2)cc1[N+](=O)[O-],inactive
14,O=C(OOC(=O)c1ccccc1)c1ccccc1,inactive
15,COc1cc(OC)c(C(=O)CCCN2CCCC2)c(OC)c1,inactive
16,Cc1[nH]cnc1CN1CCc2c(c3ccccc3n2C)C1=O,inactive
17,CC12CCC(C(=O)C1=O)C2(C)C (configuration not stated),inactive
18,c1cnccn1,inactive
19,COc1ccccc1OCC(O)COC(N)=O (configuration not stated),inactive
20,CCC(=O)C=CC1C(C)=CCCC1(C)C (configuration not stated),inactive

row,SMILES,outcome
1,CC1(C)CCC(NC(=O)[C@@H](N)CCC(=O)O)CC1,inactive
2,CCN[C@@H]1C[C@H](N)[C@@H](OC2OC(CN)=CCC2N)[C@H](O)[C@H]1O[C@H]1OC[C@](C)(O)[C@H](NC)[C@H]1O (some centres not stated),inactive
3,Nc1ccc2ccccc2c1S(=O)(=O)O,inactive
4,CC(C)Cc1ccc([C@@H](C)C(=O)NS(C)(=O)=O)cc1,inactive
5,Cc1cc(C)c(NC(=O)CN(CC(=O)O)CC(=O)O)c(C)c1Br,inactive
6,CCOC(=O)c1ccc(NC(=O)CN2CCCCC2)cc1,inactive
7,CC(C)CCC[C@@H](C)[C@H]1CC[C@H]2[C@@H]3CC=C4C[C@@H](O)CC[C@]4(C)[C@H]3CC[C@]12C,inactive
8,CCC(=O)OCC(=O)[C@@]1(OC(=O)CC)[C@H](C)C[C@H]2[C@H]3[C@H]([C@@H](O)C[C@@]21C)[C@@]1(C)C=CC(=O)C=C1C[C@H]3Cl,inactive
9,C[Si](C)(C)C,inactive
10,Nc1nc(-c2ccccc2)c(Br)c(=O)[nH]1,inactive
11,O=C(O)CSCC(=O)NC1CCSC1=O (configuration not stated),inactive
12,O=C(O)c1cccc(C(=O)O)c1C(=O)O,inactive
13,CCCCCCCCCCCCOC(=O)c1ccc(O)cc1,inactive
14,C[N+](C)(C)CCOC(N)=O,inactive
15,Cc1cc(O)cc2c1O[C@](C)(CCC[C@H](C)CCC[C@H](C)CCCC(C)C)CC2,inactive
16,N[C@H]1C(O)O[C@H](CO)[C@@H](O)[C@@H]1O (some centres not stated),inactive
17,CO/N=C(\C(=O)N[C@@H]1C(=O)N2C(C(=O)OCOC(=O)C(C)(C)C)=C(/C=C\c3scnc3C)CS[C@H]12)c1csc(N)n1,inactive
18,C=C(C)C1CCC(C)(O)CC1 (configuration not stated),inactive
19,CCCCCCCCCCCCCCCCCCOP(=O)([O-])OC1CC[N+](C)(C)CC1,inactive

# Biological target: Cellular tumor antigen p53 (Homo sapiens) (UniProt P04637)
# Assay: TOX21_p53_BLA_p5_ratio: Tox21 HCT-116 p53 Agonism Beta-lactamase Assay, Ratio, Phase 5 (AID 2283599)
# Method in brief: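 HCT-116 p53-bla cells (4000/well) plated 5 h, dosed with compound (217-fold DMSO dilution) for 16 h at 37 C; CCF4-AM substrate 2 h at room temperature. Activity is the 460/530 nm emission ratio (405 nm excitation), fitted in gain-of-signal direction versus DMSO.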
# Sequence of Cellular tumor antigen p53 (Homo sapiens) (P04637 whole entry, looked up): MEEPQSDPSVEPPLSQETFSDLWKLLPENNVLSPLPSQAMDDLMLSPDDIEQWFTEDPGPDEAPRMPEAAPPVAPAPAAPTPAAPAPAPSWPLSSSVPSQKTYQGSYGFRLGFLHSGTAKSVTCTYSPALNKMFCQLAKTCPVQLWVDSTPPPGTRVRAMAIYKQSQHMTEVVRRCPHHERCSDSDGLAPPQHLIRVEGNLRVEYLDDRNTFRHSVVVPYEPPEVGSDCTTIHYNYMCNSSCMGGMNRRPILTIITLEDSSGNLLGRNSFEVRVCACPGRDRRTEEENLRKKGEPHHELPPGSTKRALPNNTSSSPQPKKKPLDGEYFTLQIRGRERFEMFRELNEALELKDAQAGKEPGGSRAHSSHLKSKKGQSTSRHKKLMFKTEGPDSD
row,SMILES,outcome
1,COC(=O)[C@H]1[C@H]2C[C@@H]3c4[nH]c5cc(OC)ccc5c4CCN3C[C@H]2C[C@@H](OC(=O)/C=C/c2cc(OC)c(OC)c(OC)c2)[C@@H]1OC,inactive
2,Cn1c(=O)c2[nH]c(Br)nc2n(C)c1=O,inactive
3,Cc1cc(-c2ccccc2)nnc1NCCN1CCOCC1,inactive
4,COC(=O)C1=C(C)NC(C)=C(C(=O)O[C@@H]2CCCN(Cc3ccccc3)C2)[C@@H]1c1cccc([N+](=O)[O-])c1,inactive
5,CC1(C)C(O)C(C)(C)C1O (configuration not stated),inactive
6,CO[Si](OC)(OC)OC,inactive
7,O=C(O)c1ccccc1S,inactive
8,CCN1CCN(c2cc3c(cc2F)c(=O)c(C(=O)O)cn3C2CC2)CC1,inactive
9,CC(C)(C)OC=O,inactive
10,CCN(CC)S(=O)(=O)c1ccc(C(=O)O)cc1,inactive
11,CNCCS(=O)(=O)O,inactive
12,COc1ccc(C(=O)Nc2ccccc2)cc1[N+](=O)[O-],inactive
13,O=C(OOC(=O)c1ccccc1)c1ccccc1,inactive
14,COc1cc(OC)c(C(=O)CCCN2CCCC2)c(OC)c1,inactive
15,Cc1[nH]cnc1CN1CCc2c(c3ccccc3n2C)C1=O,inactive
16,CC12CCC(C(=O)C1=O)C2(C)C (configuration not stated),inactive
17,c1cnccn1,inactive
18,COc1ccccc1OCC(O)COC(N)=O (configuration not stated),inactive
19,CCC(=O)C=CC1C(C)=CCCC1(C)C (configuration not stated),inactive

row,SMILES,outcome
1,CC1(C)CCC(NC(=O)[C@@H](N)CCC(=O)O)CC1,inactive
2,CCN[C@@H]1C[C@H](N)[C@@H](OC2OC(CN)=CCC2N)[C@H](O)[C@H]1O[C@H]1OC[C@](C)(O)[C@H](NC)[C@H]1O (some centres not stated),inactive
3,Nc1ccc2ccccc2c1S(=O)(=O)O,inactive
4,CC(C)Cc1ccc([C@@H](C)C(=O)NS(C)(=O)=O)cc1,inactive
5,Cc1cc(C)c(NC(=O)CN(CC(=O)O)CC(=O)O)c(C)c1Br,inactive
6,CCOC(=O)c1ccc(NC(=O)CN2CCCCC2)cc1,inactive
7,CC(C)CCC[C@@H](C)[C@H]1CC[C@H]2[C@@H]3CC=C4C[C@@H](O)CC[C@]4(C)[C@H]3CC[C@]12C,inactive
8,CCC(=O)OCC(=O)[C@@]1(OC(=O)CC)[C@H](C)C[C@H]2[C@H]3[C@H]([C@@H](O)C[C@@]21C)[C@@]1(C)C=CC(=O)C=C1C[C@H]3Cl,inactive
9,C[Si](C)(C)C,inactive
10,Nc1nc(-c2ccccc2)c(Br)c(=O)[nH]1,inactive
11,O=C(O)CSCC(=O)NC1CCSC1=O (configuration not stated),inactive
12,O=C(O)c1cccc(C(=O)O)c1C(=O)O,inactive
13,CCCCCCCCCCCCOC(=O)c1ccc(O)cc1,inactive
14,C[N+](C)(C)CCOC(N)=O,inactive
15,Cc1cc(O)cc2c1O[C@](C)(CCC[C@H](C)CCC[C@H](C)CCCC(C)C)CC2,inactive
16,N[C@H]1C(O)O[C@H](CO)[C@@H](O)[C@@H]1O (some centres not stated),inactive
17,CO/N=C(\C(=O)N[C@@H]1C(=O)N2C(C(=O)OCOC(=O)C(C)(C)C)=C(/C=C\c3scnc3C)CS[C@H]12)c1csc(N)n1,inactive
18,C=C(C)C1CCC(C)(O)CC1 (configuration not stated),inactive
19,CCCCCCCCCCCCCCCCCCOP(=O)([O-])OC1CC[N+](C)(C)CC1,inactive
